# Bioassay records (PubChem)
# Rows were chosen to be rich in hits. Some 4.1% of all compounds tested hit in one or more screens of this group.
# AmpC inh no detg: AmpC beta-lactamase inhibition without detergent. P00811. AmpC nitrocefin hydrolysis, absorbance 480 nm, 0.0001% Triton. Potency, µM (titrated, usually from 57.1 µM), for inactives: top-dose activity change, negative = inhibition, hits mostly inhibitors. 0.52% of 330,000 active;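 further: plate controls were no compound for no effect and no enzyme for full effect; nearly all actives have a fitted effect of over 20% in size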
# Target sequence (P00811 whole entry, looked up): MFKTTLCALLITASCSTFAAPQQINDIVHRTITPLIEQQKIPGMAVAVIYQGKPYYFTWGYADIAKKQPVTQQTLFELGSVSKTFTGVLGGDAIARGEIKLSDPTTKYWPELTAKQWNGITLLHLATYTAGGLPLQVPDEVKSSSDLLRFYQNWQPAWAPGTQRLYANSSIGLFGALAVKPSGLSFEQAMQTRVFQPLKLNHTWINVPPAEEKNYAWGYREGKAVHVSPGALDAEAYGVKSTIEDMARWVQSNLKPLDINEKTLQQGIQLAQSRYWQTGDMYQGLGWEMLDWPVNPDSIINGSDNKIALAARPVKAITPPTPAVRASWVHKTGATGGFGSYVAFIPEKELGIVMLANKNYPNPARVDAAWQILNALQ
#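 20 mM phosphate pH 7.0 + 0.01% (detergent screen) or 0.0001% Triton X-100; 5.3 nM AmpC reagent; cpd preinc 15 min RT; nitrocefin (800 uM stock) to start; A480 q20 s × 4 min; Activity was normalised to no-enzyme and no-compound control wells.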
# FMDV antiviral: blocks foot and mouth disease virus; FMDV antiviral cell-based qHTS; Potency, µM (doses to about 57.9 µM), inactives show at the highest dose activity change, negative = inhibition, most hits filed as inhibitors; 1.2% of 410,000 active; AID 1159524; calls by dose curve; tested in HEK293T cells; further: read-out not given here; nearly all actives have a fitted effect of over 45% in size
# AmpC detergent: blocks E. coli AmpC beta-lactamase in detergent assay | Potency, µM (highest dose often 114 µM), inactives show at the highest dose activity change, negative = inhibition, most hits filed as inhibitors | AmpC hydrolysis of nitrocefin, absorbance 480 nm, 0.01% Triton | 0.041% of 370,000 active | AID 485294 | P00811;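 further: 0% = no-compound wells and -100% = no-enzyme wells; nearly all actives have a fitted effect of over 25% in size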
#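 AmpC (5.3 nM in the dispensed reagent) in 20 mM phosphate pH 7.0 with 0.01% (detergent screen) or 0.0001% Triton X-100 was preincubated with compounds for 15 min at room temperature. Nitrocefin was then added from an 800 uM solution, and hydrolysis was followed at 480 nm.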
# AMA1-RON2 inh: disrupts binding of P. falciparum AMA1 to RON2; AlphaScreen AMA1-biotinylated RON2 peptide binding; Potency, µM (titrated, usually from 58.2 µM), for the others: at the top dose activity change, negative = inhibition, usual class: inhibitors; 0.2% of 360,000 active; AID 720542;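 further: 0% = vehicle wells and -100% = peptide control; nearly all actives have a fitted effect of over 45% in size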
#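 AMA1 (3D7) with his tag at 25 nM final met compounds first, then biotinylated RON2 peptide at 25 nM; detection used donor plus acceptor beads, 10 µg/mL apiece, read by AlphaScreen after 30 min at room temperature.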
# Sm TGR inh: blocks Schistosoma mansoni thioredoxin glutathione reductase; 3% of 360,000 active; Potency, µM (highest dose often 114 µM), for the others: at the highest dose activity change, negative = inhibition, actives largely listed as inhibitors; Q962Y6; purified TGR, DTNB reduction, TNB absorbance 405 nm; further: nearly all actives have a fitted effect of over 60% in size
#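 TGR 20 nM + NADPH 100 uM (dispensed conc.), cpd preinc 15 min RT; start with NADPH (500 uM addition) then DTNB (15 mM addition). Kinetic TNB absorbance, 405 nm filter. Four-parameter Hill fit across titration.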
# * marks the source's active call; other numbers are inactive results; u = inconclusive; x = no result shown; ! = repeats disagree; [ ] = another dose, or the depositor's remark. Unless noted, the call rests on the fitted dose curve; in most records, active means well fitted curve in the direction sought with a large enough effect; inconclusive means small, poorly fitted or top-dose-only effect, or another doubt; inactive means no such curve, though single readings can be large; an effect the other way counts as inactive or inconclusive. Unless noted, on the % scale 0 is the no-effect control and ±100 the full control effect; potency means the concentration at half of the fitted maximal effect.
SMILES,AmpC inh no detg,FMDV antiviral,AmpC detergent,AMA1-RON2 inh,Sm TGR inh
O=C(N/N=C/c1cc(Br)c(Br)o1)c1cccnc1,-20.9%,8.4%,1.9%,29.3%,28.2µM*
O=S(=O)(NC(=S)NC1CCCCC1)c1ccccc1,-22.7%,-15.2%,-1.9%,51.2%,u
CC(C)N(C(=O)Cn1cc(S(=O)(=O)Cc2ccc(C(F)(F)F)cc2)c2ccccc21)C(C)C,x,9.4%,8.6%,x,7.9%
CCOC(=O)[C@]12Cc3cc(Cl)ccc3[C@H]1N(C1CCCCC1)C(=O)c1ccccc12,x,4.47µM*,x,2.9%,x
c1ccc(N2CC3CCc4ccccc4C3=N2)cc1 (centres undefined),-33.6%,-1.8%,-4.3%,135.0%,44.7µM*
COc1ccc(-c2nc3ccccc3c(=O)n2CCN2CCOCC2)cc1,-2.9%,x,-14.4%,-6.5%,-0.5%
CC(SCc1ccccc1)C(=O)N/N=C/c1ccc(OCC(=O)NCc2ccco2)cc1 (centres undefined),-21.6%,12.6µM*,-8.6%,7.2%[2.32 µM],-22.4%
Cc1ccccc1C(=O)OCc1cc(=O)n2nc(C(C)C)sc2n1,x,36.1%,14.6%,x,4.7%
Cc1cc2c(cc(C(=O)OCC(=O)NCc3ccco3)n2C)s1,-32.5%,18.9%,1.7%,-11.4%,-15.0%
Cn1c(C(=O)OCC(=O)NCc2ccco2)cc2sccc21,-27.4%,x,-9.7%,-4.6%,50.1µM*
COc1cc(CN2CCc3nc(N4CCN(c5ncccn5)CC4)ncc3C2)cc(OC)c1OC,x,28.2µM*,-3.1%,x,u
CSc1nnc(CNC(=O)c2c(-c3ccccc3)noc2C)n1-c1ccc(F)cc1,x,-6.4%,x,x,x
O=C(Cc1ccccc1)Nc1cccc(N2CCCC2)c1,-3.6%,17.2%,6.8%,-13.3%,31.6µM*
O=C(NCC1CCC2(CCN(Cc3cnn(-c4ccc(F)cc4)c3)CC2)O1)c1ccccc1 (centres undefined),x,-5.6%,x,x,x
CC(=O)c1sc(NC(=O)c2ccc(Cn3cc(Br)cn3)o2)nc1C,-28.7%,7.3%,u,-12.6%,50.1µM*
COC(=O)c1c(OCC2CCCN(C)C2)cc(=O)n2c1CCN(Cc1ccc(OC)c(O)c1)CC2 (centres undefined),x,-5.8%,x,x,x
CC(C)N1CC=C2C(C#N)=C(N)C(C#N)(C#N)[C@H](c3ccoc3)[C@H]2C1,-34.4%,x,-1.7%,x,u
[O-][n+]1cccc2c(Br)cc(Br)c(O)c21,-13.6%,-19.1%,5.2%,-15.9%,7.94µM*
Cc1cc(C(=O)CCl)c(C)n1-c1cccc([N+](=O)[O-])c1,-11.8%[11.4 µM],11.2µM*,-12.0%,2.7%,u
Cc1c(C)[n+](=O)c2c(n1[O-])CCC2,-0.9%,-3.3%,u,-5.1%,-1.5%
COc1ccc2ccc(O)c(CN3CC=C(c4ccccc4)CC3)c2c1,-12.1%,-11.1%,-11.9%,-6.9%,8.91µM*
COc1ccc([N+](=O)[O-])cc1N(CC(O)CN1CCCCC1)S(=O)(=O)c1ccc(C)cc1 (centres undefined),154.2%,-3.7%,-13.5%,-8.2%,35.5µM*
CCOC(=O)[C@]12Cc3cc(C)ccc3[C@H]1N(C)C(=O)c1ccccc12,x,-29.8%,x,3.2%,x
COC(CNC(=O)c1ccc(CS(=O)(=O)c2ccc(C)cc2)o1)OC,-0.4%,-7.8%,-1.0%,14.1%,2.9%
Cc1cccc(N(C)C(=O)CCS(=O)(=O)c2ccc3c(c2)n(C)c(=O)c(=O)n3C)c1,x,-17.5%,0.8%,x,9.3%
SMILES,AmpC inh no detg,FMDV antiviral,AmpC detergent,AMA1-RON2 inh,Sm TGR inh
Cc1ccc(OCCn2c(C3CC(=O)N(Cc4ccccc4)C3)nc3ccccc32)cc1 (centres undefined),44.7µM*,11.8%,u,-10.6%,1.5%
Cc1ccc2cc(C3C(C#N)=C(N)Oc4c3ccc3cccnc43)c(=O)[nH]c2c1 (centres undefined),-25.1%,-16.7%,-3.3%,-0.9%,11.2µM*
O=C(NCc1ccccc1)C(=O)NCC(c1cccs1)S(=O)(=O)c1ccccc1 (centres undefined),x,-23.8%,1.1%,x,1.9%
COCCCNC(=O)c1c(NC(=O)c2ccccc2Cl)n(Cc2ccccc2)c2nc3ccccc3nc12,-19.3%,-3.3%,1.1%,3.9%,-1.8%
COc1ccc(/C=N/NC(=O)c2ccoc2C)cc1OC,-5.5%,-11.9%,-8.0%,-14.7%,-3.9%
O=C(Nc1ccccc1)c1sc2cc(C(F)(F)F)cnc2c1-c1cccs1,4.47µM*,-9.6%,1.0%,2.1%,-12.0%
COc1ccc(CCNC(=O)c2cc3sc(Cl)cc3n2C)cc1OC,50.1µM*,-20.8%,u,-21.7%,1.3%
CCCCOc1ccc(Br)cc1/C(C)=N/NC1=NCCN1,41.2%,14.1µM*,2.6%,-12.4%,4.6%
COc1ccc(OC(=O)COc2ccc(C)cc2)cc1,-31.8%,-14.1%,-5.0%,-2.9%,3.3%
CCOC(=O)c1sc2nc(CC(=O)OC)nc(NCc3ccco3)c2c1C,7.8%,u,u,15.1%,44.7µM*
O=C(NCCc1csc(-c2ccccc2)n1)c1cccs1,-17.7%,-13.0%,-14.2%,0.0%,-18.3%
Cc1nnc(SCC(=O)N2CC(=O)Nc3ccccc32)n1C,-13.6%,0.0%,-5.0%,0.0%,3.5%
S=c1sc2c(N3CCN(Cc4ccccc4)CC3)ncnc2n1-c1ccccc1,2.1%,28.2µM*,4.5%,-4.0%,u
O=C(c1cccs1)N(Cc1cccnc1)c1nc2c(Cl)cccc2s1,x,-12.6%,2.6%,x,-2.1%
Cc1ccc(S(=O)(=O)N/N=C/c2cc([N+](=O)[O-])ccc2O)cc1[N+](=O)[O-],-37.0%,56.1%,u,12.3%,28.2µM*
COCCNC(=O)c1c(N)n(Cc2ccco2)c2nc3ccccc3nc12,157.1%,x,-15.9%,69.3%,39.8µM*
O=C(CCN1CC2CCC(CC2)C1)c1cccs1,x,25.1µM*,x,-5.3%,x
C=CCn1c(NC(=O)c2ccco2)c(S(=O)(=O)c2ccccc2)c2nc3ccccc3nc21,-27.5%,x,u,x,44.7µM*
Cc1cccc(CS(=O)(=O)Cc2ccc(C(=O)NCc3ccccc3)o2)c1,-13.8%,-20.7%,6.4%,-7.8%,44.7µM*
COc1ccc(-n2cc(C(=O)OCc3ccc(F)c(F)c3)c3ccccc3c2=O)cc1,x,-11.8%,-7.6%,x,-0.1%
